Bioassay records as filed in PubChem BioAssay.
Rows were chosen to be rich in hits. Some 22% of all compounds tested hit in one or more screens of this group.
CYP2C9 activ = increases human cytochrome P450 2C9 activity | P11712 | recombinant CYP2C9, luciferin-H conversion, luminescence; stronger effect = higher value; factor 1 = untreated enzyme, 0 = blocked | activation factor at 5 µM | 96,000 compounds, 1.4% hits;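 active = activation factor of 2 or more for CYP2C9 at a 5 µM dose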;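 note: 0 = sulfaphenazole-blocked wells and 1 = vehicle-only wells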
Measles CPE = protection of cells from measles virus. Measles virus-infected cells, CPE protection, absorbance. protection (pct of control), % at 4 µM. 140,000 compounds, 1.5% hits; in the data active = protection mostly above about 24%, no sharp cut-off; inactive = mostly below about 26%
CYP2C9 inhib = inhibitors of human CYP2C9; CYP2C9 Supersomes, luciferin-H conversion, luminescence; AID 777; 96,000 compounds, 20% hits; inhibition, % at 5 µM; P11712;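 active = blocking of liver enzyme CYP2C9 beyond about 50% at 5 µM, limit read from the data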
CYP2C19 inhib = inhibitors of human CYP2C19. P33261. CYP2C19 Supersomes, luciferin-H EGE luminescence, 30 min. inhibition, % at 5 µM. 96,000 compounds, 21% hits. AID 778;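 active = CYP2C19 inhibition above a set limit at 5 µM in the primary screen, cut at about 50% in these data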;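 note: plate controls were negative control wells for no effect and 2.5 mM tranylcypromine positive control for full effect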
Target sequence (P33261 whole entry, looked up): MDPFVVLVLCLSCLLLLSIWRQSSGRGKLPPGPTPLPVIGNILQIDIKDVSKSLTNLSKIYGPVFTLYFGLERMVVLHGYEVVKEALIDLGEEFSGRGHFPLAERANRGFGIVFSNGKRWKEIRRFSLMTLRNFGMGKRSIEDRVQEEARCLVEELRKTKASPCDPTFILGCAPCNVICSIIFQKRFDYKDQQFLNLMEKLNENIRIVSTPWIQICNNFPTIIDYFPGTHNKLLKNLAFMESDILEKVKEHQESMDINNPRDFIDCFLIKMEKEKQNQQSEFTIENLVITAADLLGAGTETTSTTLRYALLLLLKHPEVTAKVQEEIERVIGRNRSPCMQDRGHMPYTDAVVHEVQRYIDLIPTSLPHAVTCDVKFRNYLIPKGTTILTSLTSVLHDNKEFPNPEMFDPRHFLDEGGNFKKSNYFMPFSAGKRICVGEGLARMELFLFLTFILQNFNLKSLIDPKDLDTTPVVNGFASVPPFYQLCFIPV
CYP2C19 activ = cytochrome P450 2C19 (human) activation; activation factor at 5 µM; 96,000 tested, under 10 active; recombinant CYP2C19, luciferin-H EGE luminescence; stronger effect = higher value; 0 = fully inhibited enzyme, 1 = untreated enzyme; P33261;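 active = activation factor of at least 2 at 5 µM in the primary screen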;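 note: 0 = wells with 2.5 mM tranylcypromine and 1 = vehicle-only wells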
* marks the source's active call; other numbers are inactive results; x = no result given.

SMILES	CYP2C9 activ	Measles CPE	CYP2C9 inhib	CYP2C19 inhib	CYP2C19 activ
C=CCSc1nnc2c(n1)OC(c1cccnc1)Nc1ccccc1-2 (configuration not stated)	1	11	0	-3	1
CCOc1ccc(CN(C(=O)c2oc3ccccc3c2C)C2CCS(=O)(=O)C2)cc1 (configuration not stated)	0.7	5	34	37	0.6
CCC(C)(C)n1nnnc1CN(Cc1cc2cc(OC)c(OC)cc2[nH]c1=O)C1CCCC1	1	21	2	24	0.8
Cc1c(C(=O)Nc2ccccc2)sc2nc(-c3ccccc3)cn12	0.2	6	76*	70*	0.3
CCNc1nc(Oc2ccc(Cl)cc2Cl)cc(C(F)(F)F)n1	0.4	3	63*	-5	1.1
O=C(NC1CCCCC1)C1CCCN1S(=O)(=O)c1cccc2nsnc12 (configuration not stated)	0.5	8	54*	41	0.6
COCCn1c(SCC(=O)Nc2nnc(C)s2)nnc1-c1c[nH]c2ccccc12	0.5	3	51*	19	0.8
CCCn1c(=O)c2c(C(=O)OCC)cc(-c3ccco3)nc2n(CCC)c1=O	0.4	33	61*	30	0.7
CC(C)CNc1nnnc2c1sc1nc(N3CCOCC3)c3c(c12)CC(C)(C)SC3	0.2	10	81*	34	0.7
O=C(Nc1cc(S(=O)(=O)N2CCCC2)ccc1Cl)C1=COCCO1	0.6	27	36	52*	0.5
Cc1cc(C)c2nc(SCC(=O)NCCN3C(=O)CSC3=O)cc(C)c2c1	x	39	x	x	x
COc1cc2c(C)nc(C)c(C#N)c2cc1OC	1	8	0	-6	1.1
COc1ccc2c(c1)C1(Nc3ccccc3C(=O)N1c1ccccc1)C(=O)N2 (configuration not stated)	0.1	24	87*	27	0.7
CN(C)S(=O)(=O)c1ccc(S(=O)(=O)N(CC(=O)Nc2ccccc2)CC2CCCO2)cc1 (configuration not stated)	0.1	10	90*	21	0.8
CCn1c(SCC(=O)N2CCc3ccccc32)nc2c(c1=O)SC(C)C2 (configuration not stated)	0.1	x	93*	23	0.8
CCN(CC)S(=O)(=O)c1ccc(NC(=O)Cn2c(=O)sc3ccccc32)cc1	0.3	12	70*	-7	1.1
Cc1ccc(S(=O)(=O)N(C)CCCC(=O)Nc2ccncc2)cc1	0	15	96*	99*	0
COc1ccc(Cn2nnnc2C(c2ccccc2Cl)N2CCN(C3CCCC3)CC2)cc1 (configuration not stated)	0.7	18	33	78*	0.2
COc1cc(OC)c(C2=NOC(C(=O)O)C2)cc1Cl (configuration not stated)	1.6	5	-63	-8	1.1
Cc1noc(C)c1S(=O)(=O)NCCCN1CCN(Cc2ccccc2)CC1	1	30*	0	3	1
Cc1ccc(/C=c2\sc3nc(-c4cccnc4)nn3c2=O)cc1	0.8	7	24	13	0.9
Cc1ccc(/C(N)=N/OC(=O)c2ccc(Cl)cc2Cl)cc1	x	2	x	x	x
Cc1ccc(C(C(=O)NCc2ccco2)N(CCc2ccccc2)C(=O)Cn2nnc3ccccc32)o1 (configuration not stated)	0.9	18	11	14	0.9
Cc1onc(-c2ccccc2)c1C(=O)N1CC(C)OC(C)C1 (configuration not stated)	1	39	-1	12	0.9
COc1ccccc1OC(=O)c1ccc(SC)cc1OC	0.8	4	23	46	0.5
SMILES	CYP2C9 activ	Measles CPE	CYP2C9 inhib	CYP2C19 inhib	CYP2C19 activ
COc1ccc(CN/C(C)=C(/C#N)C(N)=O)cc1OC	0.9	11	6	12	0.9
Fc1cccc(Cl)c1/C=N/Nc1c(Cl)cncc1Cl	x	13	x	x	x
CCOC(=O)COn1c(=O)c(=O)n(O)c2ccccc21	0.1	2	90*	99*	0
COc1ccc(NC(=O)C2CCCN2C(=O)OCc2ccccc2)c(OC)c1 (configuration not stated)	1	15	3	26	0.7
O=C(NC1CCCCC1)c1ccc(S(=O)(=O)NCc2ccco2)cc1	0.7	25	27	9	0.9
Cc1cccnc1NC(=O)Cn1nc(C)c([N+](=O)[O-])c1C	1	9	-1	43	0.6
CCOC(=O)C1CCN(C(=O)COC(=O)c2ccc(Br)o2)CC1	0.8	3	23	24	0.8
CCCc1c(C)[nH]c2ccccc2c1=O	3.2*	15	-224	-6	1.1
O=C(Nc1ccc(S(=O)(=O)N2CCCCC2)cc1)c1ccncc1	0	x	98*	99*	0
c1ccc(-c2ccccc2-c2nc(-c3cccnc3)no2)cc1	0	15	96*	73*	0.3
COc1ccccc1Nc1ccc(S(=O)(=O)N2CCCCC2)cc1[N+](=O)[O-]	x	6	x	x	x
Cc1onc(-c2ccccc2Cl)c1C(=O)N1CCc2ccccc2C1	0.5	14	46	54*	0.5
CC(C)=NNc1nc2sc3c(c2c(=O)[nH]1)CC(C)(C)OC3	x	6	x	x	x
O=C(CSc1nnnn1-c1ccc2c(c1)OCCO2)c1cccc2c1OCCO2	0.7	6	29	71*	0.3
CN1CCN(C(=O)c2ccccc2NC(=O)Cc2ccccc2)CC1	1	2	3	5	0.9
O=C(COc1ccc(S(=O)(=O)NC2CCCCC2)cc1)NCc1cccnc1	0.7	5	30	-10	1.1
O=C(Nc1ccccn1)C1COc2ccccc2O1 (configuration not stated)	x	28	x	x	x
Cc1ccc(NC(=O)CCCN2C(=O)c3cccc4cccc(c34)C2=O)cc1	x	13	x	x	x
CCOc1cc(C)c(-c2onc(C(F)(F)F)c2-c2csc(C)n2)c(O)c1	0.8	45*	21	76*	0.2
O=C(NC1CCCCCC1)C1CCN(c2nc3ccccc3o2)CC1	0.7	32*	32	20	0.8
CCOc1ccc(NC(=O)c2cnsn2)cc1	0.6	6	42	62*	0.4
CS(=O)(=O)N(CCc1ccccc1)CC(=O)NCc1ccc2c(c1)OCO2	0.7	47	31	31	0.7
Cc1cc(C(=O)Nc2c(F)cc(F)cc2Br)no1	1.1	8	-8	-1	1
Cc1nc2sccn2c(=O)c1Br	x	16	x	x	x
CC1(C)Cc2c(c(-c3ccccc3)[nH]c(=O)c2C#N)CO1	1.1	13	-8	55*	0.4
SMILES	CYP2C9 activ	Measles CPE	CYP2C9 inhib	CYP2C19 inhib	CYP2C19 activ
Cc1nc2ccccc2c(=O)n1NCc1cc(Br)cs1	0.8	12	19	42	0.6
N#Cc1c(NC(=O)c2ccc(-c3ccccc3[N+](=O)[O-])o2)sc2c1CCCC2	0	3	99*	50	0.5
CCS(=O)(=O)N1CCCC(C(=O)NCCc2ccc(C)cc2)C1 (configuration not stated)	x	6	x	x	x
CC(C)Sc1nnc(Nc2ccccc2)s1	0.4	27	59*	69*	0.3
CN1CCN(S(=O)(=O)c2ccc(N(C)Cc3cccs3)nc2)CC1	1.4	10	-40	4	1
CC(C)(C)OC(=O)N1CC(O)CC1C(=O)OCC(=O)c1ccc(Cl)cc1 (configuration not stated)	0.8	17	22	55*	0.5
